Compounds without any hit were thinned out: in the full panel of roughly 83,000, 20% have a hit.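 The test compound was applied at a single concentration to cells in 96-well plates for 48 hours, and percent growth was recorded.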 A number with no mark means an inactive call. Calls of active or inactive are those of the source. The calls were made as follows: active = growth percent below 10; inactive = the rest.
What follows are compounds tested on PC-3 prostate (assay: NCI-60 one-dose screen, 48 h (100 = growth as untreated, 0 = no growth, -100 = all killed)). Conditions: 10 µM unless noted.

SMILES	growth
CSc1nc(=S)c2nc(SC)n(-c3ccccc3)c2[nH]1	82.3%
O=c1[nH]cnc2c1ccn2C1OC(CO)C(O)C1O (centres undefined)	36.3%
COc1ccc(N(c2nc(-c3ccc([N+](=O)[O-])cc3)cs2)C(C)C)cc1	84%
COc1cc(NN=C(c2ccc(O)cc2)c2ccc(O)cc2)c([N+](=O)[O-])cc1[N+](=O)[O-]	73.1%
COc1ccc2nc3c(cc2c1)C(=O)CC(C(F)(F)F)C3 (centres undefined)	33%
CCOc1ccc(S(=O)(=O)Nc2ccc3c(c2)N(S(=O)(=O)CC)CCC3)cc1	73.1%
O=C(Nc1ccc(C(=O)/C=C/c2ccc(N3CCOCC3)cc2)cc1)Nc1ccc([N+](=O)[O-])cc1	85.5%
C=C(C)[C@@H]1CC[C@]2(C)[C@H](CC[C@@H]3[C@@H]([C@@](C)(O)CCC=C(C)C)CC[C@]32C)[C@@]1(C)CCC(=O)N1CCN(C)CC1	-61.8% [100 µM] (active)
C=C(C)[C@@H]1CC[C@]2(COCCCN)CC[C@]3(C)[C@H](CC[C@@H]4[C@@](C)(CCCNCCCN)[C@H](C(=C)C)CC[C@]43C)[C@@H]12	-53.9% [100 µM] (active)
COc1cc2c(cc1OCCCN1CCN(CCCOc3cc4c(cc3OC)C(=O)N3C[C@H](F)C[C@H]3C=N4)CC1)N=C[C@@H]1C[C@@H](F)CN1C2=O	12.7%
CC(C)c1ccc(/C=N/N=C(N)N)cc1	48.4%
CCCCCCCCCCCCCCCCCCNC(=S)N/N=C/c1ccc(OC)c(OC)c1	92.1%
C=C(C)[C@@H]1CC[C@]2(C)[C@H](CC[C@@H]3[C@@H]([C@@](C)(O)CCC=C(C)C)CC[C@]32C)[C@@]1(C)CCC(=O)O	5.99% [100 µM] (active)
Cc1ccc(S(=O)(=O)Oc2ccc([N+](=O)[O-])cc2[N+](=O)[O-])cc1	83.6%
C=CCCCCOc1ccccc1-c1cnc(OCCCCC=C)n1C	73.5%
Cc1ncc(C(=O)Nc2ccc(CN3CCN(C)CC3)c(C(F)(F)F)c2)cc1C#Cc1c(N)ncc2ccc(C#N)cc12	48.7%
CCc1cccc(Cl)c1	88.2%
Cc1ccc(S(=O)(=O)N/N=C2\CC3CCC2(C)C3(C)C)cc1 (centres undefined)	86.2%
COc1ccc(C(C(=O)O)c2ccc(OC)cc2)cc1	101%
Fc1ccc(NC(=S)c2ccccc2)cc1	100%
c1cc2ccc3cc2cc1CNCCN1CCNCc2ccc4ccc(cc4c2)CNCCN(CCNC3)CCNCc2ccc3ccc(cc3c2)CNCC1	-0.11% (active)
Cn1cc(-c2nnc(-c3ccccc3)s2)c2cc(Br)cnc21	84.9%
CCOc1ccc2sc(NS(=O)(=O)c3ccc(N)cc3)nc2c1	119%
COc1ccc2c(c1)C(C)Cc1c(Cl)ncnc1N2C (centres undefined)	11.4%
